Compounds with a hit are over-represented: about 12% of the library has one in this group of screens.
Sfp PPTase inh – blocks B. subtilis Sfp PPTase activity | Q9F4F7 | Biochemical Sfp PPTase activity, qHTS | Potency, µM, for the others: largest response in the series, negative = inhibition, actives largely listed as inhibitors | 310,000 compounds, 3.5% hits | AID 1490;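 also: the enzyme is Sfp with the accession as filed and its product quenches rhodamine fluorescence; 0% = enzyme reaction without inhibitor and -100% = no enzyme wells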
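Fluorescence-quenching assay: 15 nM Sfp-PPTase preincubated 15 min at room temperature with compound, then 5 uM rhodamine-CoA and 12.5 uM BHQ-2-labelled YbbR peptide added. Fluorescence (ex 525/em 598 nm) read at start and after 30 min; difference gives rate.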
PLK1 PBD block – inhibitors of human PLK1 polo-box domain binding; Plk1 PBD binding of FITC phosphopeptide, fluorescence polarization; Potency, µM, inactives show max response, negative = inhibition, usual class: inhibitors; 360,000 compounds, 2.8% hits; AID 720504; also: series mostly up to about 57 µM; % is scaled to controls: 0 for no effect and ±100 for the full control effect; nearly all actives have a fitted effect of over 65% in size
G9a inh – G9a (human) methyltransferase inhibition | Q96KQ7 | G9a H3K9 monomethylation, AlphaScreen, 2 h | Potency, µM (highest dose often 102 µM), inactives show at the top dose activity, negative = inhibition, usual class: inhibitors | 350,000 compounds, 8.8% hits; also: % is scaled to controls: 0 for no effect and ±100 for the full control effect; nearly all actives have a fitted effect of over 75% in size
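Step 1: enzyme (final 20 nM) with compound, 15 min RT. Step 2: substrate peptide 500 nM and SAM 20 uM, 2 h RT. Step 3: anti-H3K9me1 antibody and AlphaScreen beads, 10 min, then plate read.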
JMJD2A Tudor inh – blocks the human JMJD2A Tudor domain; O75164; AlphaScreen JMJD2A-Tudor / H3K4me3 peptide binding; Potency, µM (highest dose often 114 µM), for inactives: at the highest dose activity change, negative = inhibition, hits mostly inhibitors; 390,000 compounds, 4.4% hits; AID 504339; also: % is scaled to controls: 0 for no effect and ±100 for the full control effect; nearly all actives have a fitted effect of over 50% in size
Target sequence (O75164 whole entry, looked up, the tested form may be a part): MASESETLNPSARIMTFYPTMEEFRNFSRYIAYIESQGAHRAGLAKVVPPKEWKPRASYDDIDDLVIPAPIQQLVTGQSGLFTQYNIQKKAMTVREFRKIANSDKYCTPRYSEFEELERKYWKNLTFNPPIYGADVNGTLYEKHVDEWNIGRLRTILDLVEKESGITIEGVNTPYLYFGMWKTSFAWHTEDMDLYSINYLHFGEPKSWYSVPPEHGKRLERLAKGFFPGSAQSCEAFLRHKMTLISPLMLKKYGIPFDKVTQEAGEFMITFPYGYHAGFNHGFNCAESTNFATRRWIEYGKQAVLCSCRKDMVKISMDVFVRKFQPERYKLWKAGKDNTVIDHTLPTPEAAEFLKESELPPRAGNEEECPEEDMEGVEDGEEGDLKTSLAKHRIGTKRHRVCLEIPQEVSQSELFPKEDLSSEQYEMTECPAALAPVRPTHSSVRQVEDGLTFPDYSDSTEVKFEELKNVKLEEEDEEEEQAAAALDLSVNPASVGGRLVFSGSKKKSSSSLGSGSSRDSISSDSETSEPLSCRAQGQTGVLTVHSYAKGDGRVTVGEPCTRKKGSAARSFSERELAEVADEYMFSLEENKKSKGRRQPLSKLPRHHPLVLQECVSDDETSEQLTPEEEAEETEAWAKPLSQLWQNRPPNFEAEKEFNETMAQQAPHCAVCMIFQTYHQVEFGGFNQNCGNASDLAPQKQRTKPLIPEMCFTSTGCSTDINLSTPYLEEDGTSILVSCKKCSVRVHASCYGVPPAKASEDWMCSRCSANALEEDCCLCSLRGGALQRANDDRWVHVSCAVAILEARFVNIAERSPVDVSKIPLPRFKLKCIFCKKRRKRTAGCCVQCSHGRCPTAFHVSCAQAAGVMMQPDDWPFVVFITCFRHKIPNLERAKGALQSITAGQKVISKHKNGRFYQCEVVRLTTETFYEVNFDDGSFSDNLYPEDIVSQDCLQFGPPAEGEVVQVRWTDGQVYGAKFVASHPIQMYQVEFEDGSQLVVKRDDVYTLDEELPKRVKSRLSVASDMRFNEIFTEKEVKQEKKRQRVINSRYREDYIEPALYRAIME
BAZ2B inh – BAZ2B (human) inhibition; Q9UIF8; AlphaScreen BAZ2B-H3K14Ac peptide displacement; Potency, µM (series often up to 114 µM), without a hit: at the top dose activity change, negative = inhibition, hits mostly inhibitors; 360,000 compounds, 4.4% hits; AID 504333; also: % is scaled to controls: 0 for no effect and ±100 for the full control effect; nearly all actives have a fitted effect of over 60% in size
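Complex of BAZ2B and biotin-H3K14Ac (50 nM apiece) forms over 30 min at RT, then faces library compounds up to 110 uM for another 30 min; AlphaScreen beads added, 20 min dark incubation, luminescence read.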
HP1b chromo inh – HP1-beta chromodomain-methylated histone interaction inhibition. Potency, µM (highest dose often 114 µM), for inactives: at the highest dose activity change, negative = inhibition, actives largely listed as inhibitors. AlphaScreen HP1-beta / biotin-H3K9me3 peptide binding. P83916. 390,000 compounds, 0.56% hits; also: nearly all actives have a fitted effect of over 70% in size
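AlphaScreen: HP1-beta (50 nM) preformed 30 min with biotin-H3(1-18)K9me3 peptide (50 nM) in PBS pH 7.4, 0.01% Tween-20. Compound added for 30 min at RT, then streptavidin donor/nickel chelate acceptor beads (10 ug/mL) for 30 min.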
Starred values were filed as active, the others as inactive; ? = inconclusive; nt = no result shown; [ ] = remark or other dose. Calls follow the shape of the dose curve; as a rule, active = well fitted curve in the direction sought with a large enough effect; inconclusive = small, poorly fitted or top-dose-only effect, or another doubt; inactive = no such curve, though single readings can be large; an effect the other way counts as inactive or inconclusive. Potency is read from the fitted curve at half-maximal effect.

SMILES | Sfp PPTase inh | PLK1 PBD block | G9a inh | JMJD2A Tudor inh | BAZ2B inh | HP1b chromo inh
Cc1nc2ccccc2nc1SCC(=O)c1ccccc1 | 45µM* | -10% | ? | 6% | 31% | 13%
COc1cccc(Nc2nc(-c3sc(C)nc3C)cs2)c1 | -29% | -8% | nt | ? | ? | -11%
CN1CCN(CC(=O)c2cc(C(C)(C)C)c(O)c(C(C)(C)C)c2)CC1 | 5% | -25% | 32µM* | ? | -31% | 42%
COc1ccc(CCNc2oc(COc3ccc(Br)cc3)nc2C#N)cc1OC | 4% | -5% | 40µM* | ? | ? | 28%
CCOC(=O)N1CCN(S(=O)(=O)N2CCCC(C(=O)NCCc3ccc(C)cc3)C2)CC1 (stereo unspecified) | 21% | -3% | 10% | -4% | -3%[57.1 µM] | 31%
CCCCCNCC(=O)Nc1cccc(C(=O)Nc2cccc(C(F)(F)F)c2)c1 | 32µM* | 2% | nt | 5µM* | ? | ?
Cc1ccn2cc(-c3cccc(NC(=O)C(C)C)c3)nc2c1 | 17% | 21µM* | -22% | ? | -19% | 15%
Cc1nc2nc(SCC(=O)NCCCN3CCCC3)nn2c(C)c1Cc1ccccc1Cl | 3% | 8% | 79µM* | -35% | -13% | -11%
O=C(C[n+]1ccccc1)Nc1ccccc1Br | 5% | 6% | 0.32µM* | 2% | 25µM* | 62%
O=C(NCCNCc1cccs1)c1ccccc1F | -24% | -5% | 6.3µM* | 3.5µM* | 50µM* | ?
Cc1ccnc(Nc2nc(-c3ccc(O)cc3O)cs2)c1 | 40µM* | 5% | 79µM* | ? | 50µM* | -10%
CCc1nnc(NS(=O)(=O)c2ccc(NC(=O)/C=C/c3ccc(F)cc3)cc2)s1 | 24% | -15% | 56µM* | -10% | -30% | 6%
CCCn1c(SCC(=O)c2ccc3c(c2)NC(=O)CO3)nc2ccccc21 | -23% | 9.5µM* | ? | -31% | -2% | 0%
CN1C2CCC1CC(NC(=O)c1nn(C)c3ccccc13)C2 (stereo unspecified) | 7% | nt | 15%[12.7 µM] | nt | nt | nt
CC(=O)c1ccc(S(=O)(=O)NCCC(=O)NC2CCN(Cc3ccccc3)CC2)cc1 | nt | -17% | nt | 4.5µM* | nt | 14µM*
COc1ccc2[nH]cc(CCNS(=O)(=O)Cc3ccccc3)c2c1 | -11% | -7% | nt | -23% | ? | 4%
Cc1ccc(Cl)cc1N1CCN(S(=O)(=O)c2c(C)[nH]c(=O)[nH]c2=O)CC1 | 9% | -5% | 44%[12.7 µM] | -9% | 4% | 30%
CN(C)C=NC1=NN(c2cccc(C(F)(F)F)c2)CC1 | 6% | -5% | 2.2µM* | ? | ? | -13%
CC1CCN(c2nnc(-n3cccc3CNc3cccc(F)c3)s2)CC1 | nt | nt | -8%[59 µM] | -26% | -2%[57.1 µM] | 16%
O=C1CN(S(=O)(=O)c2ccc(Br)cc2)c2ccccc2N1 | 10% | -7% | -4% | -10% | 3% | 26%
Cn1c(=O)[nH]c(NC2CCCCC2)c(N=O)c1=O | -3% | -21% | ? | 89µM* | ? | 45%
COC(=O)c1c(NC(=O)CN2CCC3(O)CCCCC3C2c2ccc(OC)cc2OC)sc(C)c1C (stereo unspecified) | 20µM* | 21µM* | 28µM* | ? | -20% | ?
O=c1cc(CSc2nnc(COc3ccc(Cl)cc3)o2)c2ccccc2[nH]1 | 18% | -2% | -25%[12.7 µM] | 9% | -2% | 19%
COc1ccc(N2CCN(C(=O)c3ccc(NS(=O)(=O)c4cccc(F)c4)cc3)CC2)cc1 | 3% | -8% | ? | ? | ? | -11%
CCOc1c(Br)cc(C2C=C(C(=O)O)Nc3ncnn32)cc1OC (stereo unspecified) | nt | nt | ? | -5% | -1% | 37%
SMILES | Sfp PPTase inh | PLK1 PBD block | G9a inh | JMJD2A Tudor inh | BAZ2B inh | HP1b chromo inh
CCOC(=O)CN1C(=O)C(O)=C(C(C)=O)C1c1ccc([N+](=O)[O-])cc1 (stereo unspecified) | -11% | -1% | ? | -18% | ? | 38%
COc1ccc(OC)c(NC(=O)CSc2nccn2Cc2ccco2)c1 | 13% | -15% | 50µM* | -33% | -36% | -3%
COc1ccc2c(c1)c1c(c(=O)n(-c3cccc(C)c3)c(=O)n1Cc1cccc(Cl)c1)n2C | nt | nt | -8%[59 µM] | 0% | -6% | 30%
CSCCC1COC(c2cccs2)=N1 (stereo unspecified) | 3% | -6% | 0.89µM* | -22% | nt | 14%
Cc1nc(C)c(C(=O)Nc2ncc([N+](=O)[O-])s2)o1 | -79% | 27µM* | 10µM* | ? | ? | -22%
CCOc1cc(C(=S)N2CCOCC2)ccc1OC(=O)c1cc(OC)c(OC)c(OC)c1 | 13% | -6% | 4% | -15% | -18% | 30%
CCOC(=O)C1CCCN(Cc2cc(Br)c(OC)cc2OC)C1 (stereo unspecified) | -21% | -3% | ? | 2.8µM* | 50µM* | ?
N#C/C(=N\Nc1ccc([N+](=O)[O-])cc1)C(=N)N1CCOCC1 | 6% | -6% | nt | -12% | -25% | 24%
O=C(CC1(O)C(=O)N(CCc2ccccc2)c2ccc(Br)cc21)c1ccccc1 (stereo unspecified) | nt | nt | -39%[59 µM] | -25% | -8% | 9%
CCOC(=O)c1c(C)[nH]c(C)c1S(=O)(=O)N(C)CC(=O)Nc1ccc(C)cc1C | nt | nt | 0%[59 µM] | -9% | -11% | 22%
CC12OC1C1(O)CCCC1=CC2=O (stereo unspecified) | 7% | nt | nt | nt | -6%[57.1 µM] | nt
O=[N+]([O-])c1ccc(NC(=S)NCCc2ccc(F)cc2)cc1 | ? | ? | ? | ? | 79µM* | -35%
CCSC1=NC2(CCCCC2)Nc2sc3c(c21)CCCC3 | 40µM* | 13µM* | 4.5µM* | 22µM* | ? | ?
O=C(O)c1[nH]c2ccc(Cl)cc2c1CC(=O)N1CCN(c2ccccc2)CC1 | 10% | -11% | 50µM* | -28% | -2% | -10%
O=C(CSc1nc2c([nH]c3ccccc32)c(=O)n1-c1ccc(Cl)cc1)NCc1ccccc1 | nt | nt | 1%[59 µM] | 2% | 2% | 26%[57 µM]
CC[C@H](C)[C@@H]1NC(=O)c2cc([N+](=O)[O-])cc(I)c2SC[C@@H](C(N)=O)NC(=O)[C@H](CCCCN)NC1=O | ? | -10% | 8.9µM* | ? | 71µM* | 1%
COc1cc(C2Nc3ccccc3C(=O)N2Cc2ccccc2)ccc1OCc1ccc(NC(C)=O)cc1 (stereo unspecified) | nt | nt | nt | -22% | nt | nt
C#CC(C)(C)NS(=O)(=O)c1cc(-c2nnc(Nc3ccc(C)cc3)c3ccccc23)ccc1C | nt | nt | 7%[59 µM] | -7% | -3% | 35%
O=C(C=Cc1ccco1)c1ccc2ccccc2c1 | nt | -11% | nt | -15% | nt | ?
C=CCn1c(SCC(=O)Nc2cc(C)ccc2OC)nnc1-c1ccco1 | 18% | -7% | 11% | -10% | -2% | 27%
